In PubChem BioAssay (NCATS) one finds Potency, viability change and outcome data, which are given here for 17 molecules.

In test [1] the target is D(1A) dopamine receptor (Homo sapiens) (UniProt P21728). Kind of test: HTS Assay for Allosteric Agonists of the Human D1 Dopamine Receptor: Primary Screen for Agonists (AID 488981). Further: 0% is about no effect. The method, boiled down:
(§1)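 Tetracycline-induced HEK293 T-REx cells force-coupled to calcium signalling were incubated overnight at 30 C and dye-loaded at room temperature. Calcium flux over 180 s after compound addition flagged agonists; a further 180 s read after EC20 dopamine flagged potentiators.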

For test [2] the target is unchanged. Description: HTS Assay for Allosteric Agonists of the Human D1 Dopamine Receptor: Primary Screen for Potentiators (AID 488982). Further: potency means the concentration at half of the fitted maximal effect. The method, boiled down:
as §1

Test [3] shares this target. Description: HTS Assay for Allosteric Agonists of the Human D1 Dopamine Receptor: Primary Screen for Antagonists (AID 488983).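 Further: calcium flux response to an EC80 dopamine challenge measured with no-wash dye; nearly all actives have a fitted effect of over 65% in size.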 Further: potency means the concentration at half of the fitted maximal effect. The method, boiled down: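 Screening of inducible HEK293 T-REx D1 cells: compound first, EC80 dopamine 180 s later, each phase read kinetically for calcium over 180 s.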
Test [4] in a line: Validation screen for small molecules that induce genotoxicity in human embryonic kidney (HEK293T) cells expressing luciferase-tagged ELG1 (AID 493106). Further: 0% is about no effect. The method, boiled down:
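Reporter-gene quantitative HTS in HEK293T cells carrying luciferase-tagged ELG1, whose level climbs under genotoxic stress. Compound exposure lasts 16 hr at 37 °C before luciferase detection.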

The nature of test [5]: Nrf2 qHTS screen for inhibitors: Validation (AID 493153; active means well fitted inhibition curve with a large enough effect in the main read-out, with a control signal flat, not every such curve was filed as active). To be noted: Potency: luciferase luminescence; viability change: measured here: cytotoxicity max response. The method, boiled down: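 Dose-response validation uses reporter A549 cells with firefly luciferase under an antioxidant response element. Compounds stay on cells 18-24 h at 37°C, and luminescence indicates Nrf2-driven transcription.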
Background: Quantitative high-throughput screening tests each substance at several concentrations.

A short description of test [6]: qHTS for Inhibitors of Cell Surface uPA Generation: Validation Assay (AID 493164).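 Further: RAW 264.7 macrophage cells exposed to compound for 18 h; 0% is about no effect.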 The method, boiled down: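 RAW 264.7, 4000 cells/well, o/n plating; cpd 7-pt 1:5 dilution 2.45 nM–38.3 uM final; 18 h, 37 C/5% CO2; ATP-Lite, 5 s luminescence exposure.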
For test [7], the target named is Peptidyl-prolyl cis-trans isomerase NIMA-interacting 1 (Homo sapiens) (UniProt Q13526). Description: qHTS Validation Assay to Find Inhibitors of Pin1 (AID 504536; active means well fitted inhibition curve with a large enough effect in the polarisation, with a control signal flat, not every such curve was filed as active; the % refers to the polarisation;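 further: 0% = full Pin1 enzyme wells and -100% = no-enzyme wells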). The method, boiled down: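 Fluorescence polarization competition: compounds (titration) displace HiFluor-488-labeled Pin1-1b peptide from Pin1 (0.3 uM final) in pH 7.5 HEPES buffer with DTT, 10 min at room temperature; %Activity normalized to no-enzyme wells, curves fitted.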
Peptidyl-prolyl cis-trans isomerase NIMA-interacting 1 (Homo sapiens), sequence (Q13526 whole entry, looked up): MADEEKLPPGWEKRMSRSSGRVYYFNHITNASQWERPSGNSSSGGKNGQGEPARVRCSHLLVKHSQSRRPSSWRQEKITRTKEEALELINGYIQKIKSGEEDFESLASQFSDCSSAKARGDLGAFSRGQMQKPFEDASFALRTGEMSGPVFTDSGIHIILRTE

The target of test [8] is Phosphoglycerate kinase, glycosomal (Trypanosoma brucei brucei) (UniProt P07378). Kind of test: qHTS Validation Assay to Find Inhibitors of Phosphoglycerate Kinase (AID 504547). Further: potency means the concentration at half of the fitted maximal effect. The method, boiled down: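 Substrate/PGK mix plus compound; reaction started with GAPDH (100nM final) to form 1,3-BPG; 60 min RT; Kinase-Glo Plus 10 min; luminescence. TEA 100mM pH 7.6, MgCl2 5mM, Tween-20 0.01%.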
Phosphoglycerate kinase, glycosomal (Trypanosoma brucei brucei), sequence (P07378 whole entry, looked up): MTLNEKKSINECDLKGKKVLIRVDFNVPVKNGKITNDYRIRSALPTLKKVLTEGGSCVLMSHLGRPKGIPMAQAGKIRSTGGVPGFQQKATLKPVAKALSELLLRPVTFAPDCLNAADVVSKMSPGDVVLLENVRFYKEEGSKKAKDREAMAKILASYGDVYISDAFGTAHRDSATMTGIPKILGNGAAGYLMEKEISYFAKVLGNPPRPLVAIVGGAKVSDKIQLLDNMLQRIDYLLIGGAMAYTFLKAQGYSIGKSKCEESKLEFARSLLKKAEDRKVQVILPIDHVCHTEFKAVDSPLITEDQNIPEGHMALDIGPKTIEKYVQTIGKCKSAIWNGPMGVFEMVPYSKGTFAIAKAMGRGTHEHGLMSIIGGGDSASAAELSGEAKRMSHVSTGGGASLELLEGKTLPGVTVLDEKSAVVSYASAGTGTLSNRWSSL

For test [9], the target named is phosphoglycerate mutase (Leishmania major) (UniProt Q4Q090). Description: qHTS Validation Assay to Find Inhibitors of Phosphoglycerate Mutase (AID 504548).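 Further: end-point luminescence from Kinase-GloPlus after the PGAM reaction; series mostly up to about 58 µM; on the % scale 0 is the no-effect control and ±100 the full control effect.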 To be noted: Potency: inhibition qHTS. The method, boiled down: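 Inhibition of L. major PGAM was assessed by Kinase-GloPlus luminescence following a 45-minute room-temperature reaction with enzyme at 1.25nM final.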
phosphoglycerate mutase (Leishmania major), sequence (Q4Q090 1-553): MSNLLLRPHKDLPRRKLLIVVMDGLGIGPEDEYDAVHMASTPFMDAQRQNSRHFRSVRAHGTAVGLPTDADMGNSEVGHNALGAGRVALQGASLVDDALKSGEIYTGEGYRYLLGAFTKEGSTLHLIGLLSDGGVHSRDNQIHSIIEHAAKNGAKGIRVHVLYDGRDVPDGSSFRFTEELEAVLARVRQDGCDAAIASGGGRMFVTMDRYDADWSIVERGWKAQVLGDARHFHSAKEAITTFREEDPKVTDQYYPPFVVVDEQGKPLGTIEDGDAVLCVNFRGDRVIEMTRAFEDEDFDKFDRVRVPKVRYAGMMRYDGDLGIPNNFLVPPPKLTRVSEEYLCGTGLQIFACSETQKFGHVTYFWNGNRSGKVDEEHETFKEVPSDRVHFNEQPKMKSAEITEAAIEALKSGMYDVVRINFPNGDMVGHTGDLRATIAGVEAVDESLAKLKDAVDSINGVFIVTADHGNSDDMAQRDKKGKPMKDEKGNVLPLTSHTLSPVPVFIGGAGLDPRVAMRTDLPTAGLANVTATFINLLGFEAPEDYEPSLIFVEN

Test [10] concerns the target Ubiquitin carboxyl-terminal hydrolase 1 (Homo sapiens) (UniProt O94782). Kind of test: Inhibitors of USP1/UAF1: Pilot qHTS (AID 504865).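 Further: rhodamine fluorescence freed from ubiquitin-rhodamine substrate followed over time; top concentration of the series differs between compounds; on the % scale 0 is the no-effect control and ±100 the full control effect; nearly all actives have a fitted effect of over 35% in size.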 The method, boiled down: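 USP1/UAF1 complex at 1 nM preincubated 15 min at room temperature with compound, then Ub-Rho substrate added at 150 nM final. Fluorescence (480/540 nm) read kinetically in 50 mM HEPES pH 7.8, 0.5 mM EDTA, 1 mM TCEP, 0.1 mg/ml BSA, 0.01% Tween-20.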

The nature of test [11]: qHTS for Inhibitors of ATXN expression: Validation of Cytotoxic Assay (AID 588349).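 Further: cells exposed to compound for 72 hr; on the % scale 0 is the no-effect control and ±100 the full control effect.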 The method, boiled down:
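HEK293, compound dose series, 72 hr / 37 degrees C; viability via CellTiter Glo (intracellular ATP).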

Test [12] is described as follows: qHTS for Inhibitors of ATXN expression: Validation (AID 588378). Further: series mostly up to about 57 µM; on the % scale 0 is the no-effect control and ±100 the full control effect; nearly all actives have a fitted effect of over 75% in size. The method, boiled down: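 HEK293 cells carrying ATXN2-firefly luciferase reporter, treated with compound 24 h at 37 °C. Viability read first by CellTiter-Fluor (405/525 nm), then reporter expression by Bright-Glo luminescence; controls were a known ATXN2 expression inhibitor and a luciferase inhibitor.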

For test [13], the target named is ATPase family AAA domain-containing protein 5 (Homo sapiens) (UniProt Q96QE3). Description: Validation screen for small molecules that inhibit ELG1-dependent DNA repair in human embryonic kidney (HEK293T) cells expressing luciferase-tagged ELG1 (AID 493107). Further: nearly all actives have a fitted effect of over 70% in size. Further: potency means the concentration at half of the fitted maximal effect. The method, boiled down: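 Quantitative HTS in HEK293T cells carrying luciferase-tagged ELG1, stimulated with 5-fluorouridine alongside compound for 16 hr. Loss of luciferase signal marks inhibition of ELG1 response.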
ATPase family AAA domain-containing protein 5 (Homo sapiens), sequence (Q96QE3 whole entry, looked up, the tested form may be a part): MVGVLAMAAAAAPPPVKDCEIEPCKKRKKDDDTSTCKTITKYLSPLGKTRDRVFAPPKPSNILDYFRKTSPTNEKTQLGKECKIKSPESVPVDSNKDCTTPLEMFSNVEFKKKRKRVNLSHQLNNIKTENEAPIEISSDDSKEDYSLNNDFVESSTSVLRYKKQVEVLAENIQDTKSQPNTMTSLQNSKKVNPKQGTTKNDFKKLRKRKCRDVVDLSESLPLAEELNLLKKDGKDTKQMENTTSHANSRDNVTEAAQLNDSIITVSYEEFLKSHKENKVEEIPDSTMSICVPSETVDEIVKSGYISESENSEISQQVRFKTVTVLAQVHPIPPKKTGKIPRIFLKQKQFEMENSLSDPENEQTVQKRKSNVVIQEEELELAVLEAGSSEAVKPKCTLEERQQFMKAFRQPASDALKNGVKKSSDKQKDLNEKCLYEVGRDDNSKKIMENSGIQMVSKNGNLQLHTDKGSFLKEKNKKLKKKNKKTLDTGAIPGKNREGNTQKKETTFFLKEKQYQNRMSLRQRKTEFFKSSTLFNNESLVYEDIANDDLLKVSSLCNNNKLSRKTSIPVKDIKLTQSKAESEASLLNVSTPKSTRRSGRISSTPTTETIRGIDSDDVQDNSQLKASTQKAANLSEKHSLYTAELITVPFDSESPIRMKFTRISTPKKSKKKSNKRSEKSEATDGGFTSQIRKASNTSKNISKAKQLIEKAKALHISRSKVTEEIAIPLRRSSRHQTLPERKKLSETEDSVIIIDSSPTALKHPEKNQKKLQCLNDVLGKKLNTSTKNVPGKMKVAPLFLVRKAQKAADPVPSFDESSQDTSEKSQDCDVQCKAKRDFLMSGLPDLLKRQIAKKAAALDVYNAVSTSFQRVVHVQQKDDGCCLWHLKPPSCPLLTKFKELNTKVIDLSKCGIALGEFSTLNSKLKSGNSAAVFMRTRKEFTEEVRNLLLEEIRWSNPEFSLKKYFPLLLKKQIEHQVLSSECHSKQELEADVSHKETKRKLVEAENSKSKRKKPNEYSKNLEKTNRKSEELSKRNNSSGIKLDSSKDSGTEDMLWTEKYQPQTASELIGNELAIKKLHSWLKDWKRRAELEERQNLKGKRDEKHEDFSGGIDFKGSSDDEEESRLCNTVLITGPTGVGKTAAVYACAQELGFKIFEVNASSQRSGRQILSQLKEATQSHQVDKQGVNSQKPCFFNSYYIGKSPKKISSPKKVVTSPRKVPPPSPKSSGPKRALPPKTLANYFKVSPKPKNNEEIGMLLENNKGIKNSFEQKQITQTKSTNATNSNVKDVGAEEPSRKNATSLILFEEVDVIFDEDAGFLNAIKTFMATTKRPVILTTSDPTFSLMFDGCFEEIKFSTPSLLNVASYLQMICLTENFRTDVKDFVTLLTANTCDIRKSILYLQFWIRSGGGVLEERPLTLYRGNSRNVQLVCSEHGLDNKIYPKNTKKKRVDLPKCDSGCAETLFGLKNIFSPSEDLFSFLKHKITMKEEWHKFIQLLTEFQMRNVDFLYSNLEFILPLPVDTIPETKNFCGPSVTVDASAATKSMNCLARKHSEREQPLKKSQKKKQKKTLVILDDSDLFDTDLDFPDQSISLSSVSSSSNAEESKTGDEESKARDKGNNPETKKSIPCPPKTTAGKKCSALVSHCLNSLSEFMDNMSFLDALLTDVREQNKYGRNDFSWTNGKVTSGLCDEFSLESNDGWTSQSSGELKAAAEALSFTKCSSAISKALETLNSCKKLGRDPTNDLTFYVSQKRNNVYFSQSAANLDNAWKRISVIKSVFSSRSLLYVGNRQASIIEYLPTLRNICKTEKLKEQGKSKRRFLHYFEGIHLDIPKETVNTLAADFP

Test [14] deals with Galactokinase (Homo sapiens) (UniProt P51570). Kind of test: qHTS Validation Assay for Inhibitors of Human Galactokinase (GALK) (AID 493189). Further: 0% is about no effect. The method, boiled down: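 GALK (5 nM) with 35 uM ATP and 100 uM galactose in HEPES pH 8.0 with MgCl2, NaCl, DTT and BSA. Reaction ran 1 h at room temperature. Residual ATP read by Kinase-Glo Plus luminescence.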
Galactokinase (Homo sapiens), sequence (P51570 whole entry, looked up): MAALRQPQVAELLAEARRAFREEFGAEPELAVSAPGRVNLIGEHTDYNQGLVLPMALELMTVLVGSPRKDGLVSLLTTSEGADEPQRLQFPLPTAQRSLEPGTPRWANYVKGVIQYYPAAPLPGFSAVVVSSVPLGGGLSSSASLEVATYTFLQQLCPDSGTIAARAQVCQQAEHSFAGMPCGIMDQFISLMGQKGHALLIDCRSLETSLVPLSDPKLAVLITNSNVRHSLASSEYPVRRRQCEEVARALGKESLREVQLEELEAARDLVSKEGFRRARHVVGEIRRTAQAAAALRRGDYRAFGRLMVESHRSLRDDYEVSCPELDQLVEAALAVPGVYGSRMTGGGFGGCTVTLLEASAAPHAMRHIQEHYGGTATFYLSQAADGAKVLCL
A short description of test [15]: Validation screen for small molecules that induce DNA re-replication in SW480 colon adenocarcinoma cells (AID 504364). Further: 0% is about no effect. The method, boiled down: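 Cells are treated 48 hr with test compound, stained 40 min with Hoechst at 37 C, and scanned for nuclear fluorescence; compounds inducing re-replication increase nuclei with elevated intensity.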

Inconclusive results are not listed. The source made the active and inactive calls. Unless noted, the call rests on the fitted dose curve; in most records, active means well fitted curve in the direction sought with a large enough effect; inconclusive means small, poorly fitted or top-dose-only effect, or another doubt; inactive means no such curve, though single readings can be large; an effect the other way counts as inactive or inconclusive.

D(1A) dopamine receptor (Homo sapiens), sequence (P21728 whole entry, looked up): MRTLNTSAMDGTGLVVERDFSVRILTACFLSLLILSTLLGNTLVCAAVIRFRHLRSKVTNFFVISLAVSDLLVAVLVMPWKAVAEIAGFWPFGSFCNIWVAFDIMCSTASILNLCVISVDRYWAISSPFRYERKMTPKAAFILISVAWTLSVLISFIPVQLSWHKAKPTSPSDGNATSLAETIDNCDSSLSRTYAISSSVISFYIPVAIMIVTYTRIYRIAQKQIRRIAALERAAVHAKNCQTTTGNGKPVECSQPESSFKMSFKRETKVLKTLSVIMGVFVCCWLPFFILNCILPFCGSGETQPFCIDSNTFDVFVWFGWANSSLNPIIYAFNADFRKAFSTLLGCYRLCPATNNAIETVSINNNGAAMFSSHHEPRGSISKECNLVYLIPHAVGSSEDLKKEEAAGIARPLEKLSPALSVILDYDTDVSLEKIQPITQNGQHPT
Ubiquitin carboxyl-terminal hydrolase 1 (Homo sapiens), sequence (O94782 whole entry, looked up): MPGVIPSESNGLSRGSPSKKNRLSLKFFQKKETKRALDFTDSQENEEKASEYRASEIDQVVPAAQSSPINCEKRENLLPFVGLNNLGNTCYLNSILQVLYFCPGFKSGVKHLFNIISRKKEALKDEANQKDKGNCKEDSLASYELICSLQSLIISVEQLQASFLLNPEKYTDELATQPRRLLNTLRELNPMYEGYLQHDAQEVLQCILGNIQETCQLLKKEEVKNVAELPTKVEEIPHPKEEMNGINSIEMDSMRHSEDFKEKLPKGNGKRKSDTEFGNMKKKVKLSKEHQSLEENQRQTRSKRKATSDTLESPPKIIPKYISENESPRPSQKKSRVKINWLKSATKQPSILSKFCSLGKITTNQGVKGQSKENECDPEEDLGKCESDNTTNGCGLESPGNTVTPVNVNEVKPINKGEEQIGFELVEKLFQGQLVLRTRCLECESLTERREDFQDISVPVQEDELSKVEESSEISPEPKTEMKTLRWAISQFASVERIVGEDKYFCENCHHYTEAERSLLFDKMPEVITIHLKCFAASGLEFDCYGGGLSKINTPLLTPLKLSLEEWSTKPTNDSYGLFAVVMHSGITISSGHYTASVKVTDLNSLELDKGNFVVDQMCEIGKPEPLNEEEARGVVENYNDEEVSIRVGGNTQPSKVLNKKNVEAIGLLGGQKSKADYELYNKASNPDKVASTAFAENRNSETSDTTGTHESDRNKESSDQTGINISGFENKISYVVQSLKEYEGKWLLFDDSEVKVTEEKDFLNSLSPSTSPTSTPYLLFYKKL

As for `Cc1nc2n(c(=O)c1CCN1CCC(c3noc4cc(F)ccc34)CC1)CCCC2O` (configuration not stated), the Potency result in test [1], in test [2], in test [4], in test [5], in test [7] and in test [8] was “inactive” each time. The Potency result in test [9], in [10], in [11] and in test [12] was “inactive” throughout. For the same molecule, in test [3], the Potency is 1 µM (active). Besides, the viability change in test [5] amounted to 3.12%. Also, in test [6], the call was inactive.
`OC[C@H]1O[C@H](n2cnc3c(N[C@H]4CCC[C@@H]4O)ncnc32)[C@H](O)[C@@H]1O`: the Potency result in [1], in test [2], in test [3], in test [5], in test [7] and in test [8] was “inactive” throughout. Also, the Potency result in test [9], in test [10], in test [11] and in test [12] was “inactive” in each case. The viability change in test [5] came to 2.15%. Further, the result in [6] was inactive.
For `c1ccc2c(c1)CCC[C@H]2Nc1nc2ccccc2[nH]1`, the Potency entry in test [1], in [2], in [3], in test [4], in test [5] and in test [7] was “inactive” throughout. The Potency result in [8], in test [10] and in test [12] was “inactive” each time. For the same molecule, the viability change in test [5] was -8.96%. Besides, the call in test [6] was inactive.
With `N#Cc1cc([N+](=O)[O-])c2sc(C(N)=O)[n+]([O-])c2c1`, the Potency entry in [1], in test [2], in test [3], in [4], in test [7] and in test [11] was “inactive” each time. Also, the Potency entry in test [12] is “inactive”. In addition, in test [6], the molecule was called inactive.
`CSc1nc(N)c2ncn([C@@H]3O[C@H](COP(=O)(O)OP(=O)(O)O)C(O)[C@H]3O)c2n1` (some centres not stated): the Potency in test [2] was 0.0517 µM (active). Further, the Potency result in test [13], in test [5], in test [9], in [10], in test [11] and in [12] was “inactive” each time. The viability change in [5] was 0.858%. In addition, the call in test [6] was inactive.
For the molecule `Nc1ncnc2c1nc(Br)n2C1OC2COP(=O)(O)O[C@@H]2C1O` (some centres not stated), the Potency result in [1], in test [2], in test [3], in test [13], in [5] and in test [7] was “inactive” throughout. Also, the Potency entry in test [8], in [9], in [10], in test [11] and in test [12] was “inactive” throughout. Moreover, the viability change in [5] is 1.09%. Moreover, the outcome in test [6] was inactive.
Turning to `N[C@H](C(=O)O)[C@H](Cc1ccccc1)C(=O)O`, the Potency result in test [1], in test [2], in test [3], in test [4], in [5] and in test [7] was “inactive” throughout. The Potency entry in test [8], in test [10] and in [12] was “inactive” throughout. Moreover, the viability change in test [5] is -3.91%. Also, in test [6], the call was inactive.
As for `O=c1[nH]c(=S)[nH]c(-c2ccccc2)c1Cc1c(O)ccc2ccccc12`, the Potency result in test [1], in test [2], in test [3], in [4], in test [13] and in test [7] was “inactive” each time. Moreover, the Potency result in test [9] and in [12] was “inactive” in each case.
With `Nc1ncnc2c1nc(Sc1ccc(Cl)cc1)n2[C@H]1OC2COP(=O)(O)O[C@@H]2C1O` (some centres not stated), the Potency entry in [1], in [2], in [3], in test [13], in [5] and in [7] was “inactive” each time. Besides, the Potency entry in test [8], in test [9], in test [10], in [11] and in [12] was “inactive” in each case. Also, the viability change in test [5] turned out to be 3.2%. In test [6], the outcome was inactive.
Regarding `C[C@]12C=CC(=O)C=C1CC[C@@H]1C2=CC[C@]2(C)[C@@H](C(=O)CN3CCN(c4cc(N5CCCC5)nc(N5CCCC5)n4)CC3)CC[C@@H]12`, the Potency entry in test [1], in test [2], in test [3], in test [4], in [5] and in test [7] was “inactive” each time. The Potency entry in test [9] and in [12] was “inactive” in each case. Moreover, the viability change in [5] is -17.1%. The call in test [6] was inactive.
On to `COc1ccc(CCn2nnnc2C2(c3ccc(C)cc3)CC2)cc1`, for which the Potency result in test [1], in test [2], in test [3], in test [4], in test [13] and in [5] was “inactive” throughout. The Potency entry in [7], in [8], in test [9], in test [11] and in test [12] was “inactive” in each case. Also, the viability change in test [5] stood at 2.86%.
Turning to `NCC(O)c1ccc(O)c(O)c1` (configuration not stated), the Potency entry in [1], in test [2], in test [4], in [5], in test [14] and in test [15] was “inactive” throughout. Also, the Potency entry in test [7], in test [9], in test [10] and in test [12] was “inactive” throughout. Moreover, the Potency is 14.1 µM (active) in test [3] and 4.78 µM (active) in [8]. Besides, the viability change in test [5] was 3.36%. Also, the outcome in test [6] was inactive.
As for `CCCCCCC(=O)OC1CC(C)(C)NC(C)(C)C1`, the Potency entry in test [1], in test [2], in test [3], in [4], in test [5] and in test [7] was “inactive” in each case. Moreover, the Potency result in test [9], in test [10], in test [11] and in test [12] was “inactive” in each case. Moreover, the viability change in [5] came out at 2.37%. Further, the result in [6] was inactive.
On to `C=CCNc1ncnc2ccc(Br)cc12`, for which the Potency entry in [1], in test [2], in test [3], in test [4], in [7] and in test [8] was “inactive” in each case. Besides, the Potency result in test [9], in test [10], in test [11] and in test [12] was “inactive” each time. The Potency in test [13] is 7.3 µM (active).
For `c1ccc(C(NCc2cccnc2)(c2ccccc2)c2ccccc2)cc1`, the Potency entry in [1], in [4], in [5], in test [7], in test [8] and in test [9] was “inactive” in each case. Moreover, the Potency in [2] is 4.11 µM (active). Besides, in test [5], the viability change came out at 7.92%. Further, the call in test [6] was inactive.
`COc1ccc(-c2cc3ncc(C)n3c(Nc3ncccc3C(N)=O)n2)cc1OC`: the Potency entry in test [1], in test [2], in test [3], in test [4], in [7] and in [8] was “inactive” in each case. The Potency result in [9] and in [10] was “inactive” in each case. In addition, in test [13], the Potency is 1.03 µM (active). In addition, the result in test [6] was inactive.
For the molecule `CN(CC[C@@H](Oc1ccc(C(F)(F)F)cc1)c1ccccc1)CC(=O)O`, the Potency result in test [1], in test [2], in test [3], in [13], in test [7] and in test [8] was “inactive” throughout. Moreover, the Potency entry in test [9], in test [10], in test [11] and in test [12] was “inactive” in each case. Further, the result in test [6] was inactive.
